# Reference: the supplement of paper PMC6555819
# Columns and labels:
# Test in all cases: PBM binding z-score (relative to random genomic background probes); higher = stronger binding; sequences stand for … in GC…GCGATTGACAGCGTAGAATGAAGG
# [1] = test system: FXR:RXRa (NR concentration 270 nM, RXRa partner concentration 90 nM)
# Method in brief: (§1)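 Antibodies against each partner of ligand-free nuclear receptor dimers (one per run) detected binding on custom Agilent 4×180K protein-binding microarrays after 1 h incubation. The double-stranded probes had 34-nt variable regions carrying direct-repeat seeds, single-nucleotide variants, half-site ablations and random human genomic background sequences. Binding z-scores, from regression-normalized fluorescence, use the random background probes as reference.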
# [2] = test system: LXRa:RXRa (NR concentration 270 nM, RXRa partner concentration 90 nM)
# Method in brief: as §1
# [3] = test system: LXRa homodimer (NR concentration 270 nM)
# Method in brief: as §1
# [4] = test system: LXRb:RXRa (NR concentration 270 nM, RXRa partner concentration 90 nM)
# Method in brief: as §1
# [5] = test system: LXRb homodimer (NR concentration 270 nM)
# Method in brief: as §1
# [6] = test system: PPARa:RXRa (NR concentration 270 nM, RXRa partner concentration 90 nM)
# Method in brief: as §1
# [7] = test system: PPARg:RXRa (NR concentration 180 nM, RXRa partner concentration 90 nM)
# Method in brief: as §1
# [8] = test system: PPARg:RXRa 270nM:90nM, anti-RXR (NR concentration 270 nM, RXRa partner concentration 90 nM)
# Method in brief: as §1
# [9] = test system: PPARg:RXRa 30nM:10nM, anti-RXR (NR concentration 30 nM, RXRa partner concentration 10 nM)
# Method in brief: as §1
# [10] = test system: PPARg:RXRa 90nM:30nM, anti-RXR (NR concentration 90 nM, RXRa partner concentration 30 nM)
# Method in brief: as §1
# [11] = test system: PPARg:RXRa DBDmut IVT, anti-RXR (DBD mutation: RXRa K156A/R161A, NR concentration 270 nM, RXRa partner concentration 90 nM)
# Method in brief: as §1
# [12] = test system: PPARg:RXRa IVT, anti-PPARg (NR concentration 270 nM, RXRa partner concentration 90 nM)
# Method in brief: as §1
# [13] = test system: PPARg DBDmut:RXRa IVT, anti-PPARg (DBD mutation: PPARg1 K132A/R137A, NR concentration 270 nM, RXRa partner concentration 90 nM)
# Method in brief: as §1
# [14] = test system: PPARg DBDmut IVT, anti-PPARg (DBD mutation: PPARg1 K132A/R137A, NR concentration 270 nM)
# Method in brief: as §1
# [15] = test system: PPARg homodimer (NR concentration 180 nM)
# Method in brief: as §1
# [16] = test system: PXR:RXRa (NR concentration 270 nM, RXRa partner concentration 90 nM)
# Method in brief: as §1
# [17] = test system: PXR homodimer (NR concentration 270 nM)
# Method in brief: as §1
# [18] = test system: RARa:RXR (NR concentration 270 nM, RXRa partner concentration 90 nM)
# Method in brief: as §1
# [19] = test system: RARa homodimer (NR concentration 270 nM)
# Method in brief: as §1
# [20] = test system: RARb:RXRa (NR concentration 270 nM, RXRa partner concentration 90 nM)
# Method in brief: as §1
Sequence,PBM binding z-score [1],PBM binding z-score [2],PBM binding z-score [3],PBM binding z-score [4],PBM binding z-score [5],PBM binding z-score [6],PBM binding z-score [7],PBM binding z-score [8],PBM binding z-score [9],PBM binding z-score [10],PBM binding z-score [11],PBM binding z-score [12],PBM binding z-score [13],PBM binding z-score [14],PBM binding z-score [15],PBM binding z-score [16],PBM binding z-score [17],PBM binding z-score [18],PBM binding z-score [19],PBM binding z-score [20]
ATCGAAAGGTTGTGAGGTGAGTATACAGAAAGGC,0.714,0.605,-0.189,0.771,0.139,1.68,0.892,0.732,0.508,0.523,-0.125,0.638,0.845,0.495,0.431,0.336,0.498,1.15,0.35,1.45
GCAGACAGGTGAAACGCAGGTAACACAGGGTGGC,-0.0327,-0.0189,-0.439,-0.317,-1.1,0.885,0.859,0.128,-0.52,-0.381,0.623,0.202,0.00158,-0.396,-0.0973,0.067,-0.211,0.594,-0.376,0.622
CCTAGTTGGTCAGGAGATCACACACCGGATATGA,0.118,0.263,0.478,0.0659,0.414,0.215,1.01,0.651,0.236,0.432,0.463,0.766,0.576,0.266,1.26,0.215,0.728,0.415,1.34,0.518
CGAGCGAGGGCATGAGTTGATAGCAAATGCCGAT,0.5,0.467,-0.292,0.175,-1.07,0.945,0.571,0.44,-0.503,0.0146,0.598,0.064,-0.548,-1,-0.175,0.544,-0.137,0.536,-0.541,2.03
TCTTGTAAATCAGCAGGTTAAGAAAGCTGGCCAA,0.256,0.519,-0.233,0.511,-0.113,0.935,-0.661,1.45,3.06,2.45,1.8,-0.234,-0.435,-0.222,0.0187,0.477,-0.284,0.789,0.26,0.224
CCTACTGGGCCACGCAAGGTCATTGATTCAGTGA,2.92,3.83,2.79,2.39,-0.438,3.32,2.94,3.26,1.18,2.34,5.58,5.36,0.0336,0.776,2.02,4.51,1.84,3.48,0.546,2.81
CAAACTAGGTCACAGAGGTCCAAGTCCGTGCGTA,4.06,3.27,0.422,2.32,0.233,5.18,8.72,7.58,5.04,7.32,8.78,9.18,3.75,2.44,2.41,3.43,0.225,3.05,0.32,4.22
CTACCAAGGTGAACAAGGTCGTTGAGTACTATTC,1.64,1.36,0.0569,1.83,-0.22,2.53,1.04,1.24,0.0413,0.542,2.21,2.45,-0.822,-0.624,0.759,3.07,6.86,2.48,0.402,2.24
ATGTCTAGGTAACAAGTTCAGTGAAAGAGAGGAC,0.658,0.774,0.395,0.727,0.845,1.28,1.06,1.07,0.33,1.12,2.05,2.17,1.24,0.999,0.836,1.69,1.68,0.876,0.818,1.56
GCTATTAGTTGAAACGGCAACCGAATGATTCTCG,-0.263,-0.34,-0.23,-0.237,0.111,-0.33,0.341,-0.00574,0.0955,0.0763,0.254,-0.276,-0.0416,-0.0923,0.137,-0.267,0.122,-0.411,-0.177,-0.226
